# Assay results as given in PubChem BioAssay (NCI).
# Compounds without any hit were thinned out: in the full panel of roughly 79,000, 15% have a hit. The source made the active and inactive calls. Rule as the data show it: active = growth inhibition above about 70%; inactive = the rest.
# Assay: NCI Yeast Anticancer Drug Screen. Data for the mec2-1 strain (AID 157)
# Conditions: S. cerevisiae mec2-1 strain, at 5.0 µM (retest, dose inferred, filed as 0.5), stronger effect = higher value
# Summary of the method: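 Vehicle-treated cultures served as reference for growth inhibition of compound-exposed mec2-1 yeast.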
row,SMILES,growth inhibition
1,O=[N+]([O-])c1ccc(-c2ccc(-c3csc(Nc4ccccc4)n3)o2)cc1,96% (active)
2,C1=C(C2=C[P+](c3ccccc3)(c3ccccc3)C=C(c3ccccc3)O2)OC(c2ccccc2)=C[P+]1(c1ccccc1)c1ccccc1,4% (inactive)
3,Cc1ccc(C2C(O)=C(c3ccccc3)Sc3ccc(C)cc32)cc1 (stereo not given),-5% (inactive)
4,CCc1n[nH]c(CC)c1CCCCCCOc1ccc(OC)cc1Cl,-15% (inactive)
5,C=C1CC[C@H]2C(C)=CC[C@@H]3[C@H](OC(=O)[C@H]3CN3CCN(c4ccc(C)c([N+](=O)[O-])c4)CC3)[C@@H]12,30% (inactive)
6,C(CCCCCN1CCCCC1)CCCCN1CCCCC1,-20% (inactive)
7,CN(Cc1cnc2nc(N)nc(N)c2n1)c1ccc(C(=O)NC(CCC(=O)O)C(=O)O)cc1C(F)(F)F (stereo not given),61% (inactive)
8,CC(C(=O)O)C(N)C(=O)O (stereo not given),-1% (inactive)
9,CCCCCCCCCCN(CCCCCCCCCC)C1CC(OC2CC(O)(C(O)CO)Cc3c(O)c4c(c(O)c32)C(=O)c2c(OC)cccc2C4=O)OC(C)C1O (stereo not given),8% (inactive)
10,COc1ccc(OCC(O)CN2CCN(c3cccc(Cl)c3)CC2)cc1 (stereo not given),15% (inactive)
11,O=C(O)c1ccccc1C(=O)c1ccc2c(c1)Cc1ccccc1-2,-3% (inactive)
12,Cc1cc(C2c3ccccc3-c3ccccc32)cc(C)c1O,4% (inactive)
13,CC(C)(C)c1cc(Cl)c(O)c(Cc2cc(C(C)(C)C)cc(Cl)c2O)c1,36% (inactive)
14,COc1cccc(/C=C/C(C)=O)c1OC,4% (inactive)
15,Cc1nc2c(cnn2C)cc1CCc1ccccc1,3% (inactive)
